GLP1R cytotox: cytotoxicity counter-screen for GLP-1 receptor inverse agonists. HEK293 cAMP-luciferase reporter cells, luminescence, 24 h. Potency, µM (series often up to 38.3 µM), actives largely listed as inhibitors. 410,000 compounds, 0.13% hits. AID 624418;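 further: loss of luciferase light is scored as toxicity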
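To flag toxic compounds, the library was rerun on cells for 24 hr at 37 deg C and 5% CO2. Viability-linked luminescence was captured 12 min after adding luciferase detection reagent.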
GLP-1R agonist: agonists of human GLP-1 receptor. P43220. HEK293 GLP-1R CRE-luciferase, luminescence, 4-6 h; cells express a hypersensitive GLP-1R form. Potency, µM (doses to about 45.6 µM), most hits filed as activators. 380,000 compounds, 0.007% hits
Target sequence (P43220 whole entry, looked up): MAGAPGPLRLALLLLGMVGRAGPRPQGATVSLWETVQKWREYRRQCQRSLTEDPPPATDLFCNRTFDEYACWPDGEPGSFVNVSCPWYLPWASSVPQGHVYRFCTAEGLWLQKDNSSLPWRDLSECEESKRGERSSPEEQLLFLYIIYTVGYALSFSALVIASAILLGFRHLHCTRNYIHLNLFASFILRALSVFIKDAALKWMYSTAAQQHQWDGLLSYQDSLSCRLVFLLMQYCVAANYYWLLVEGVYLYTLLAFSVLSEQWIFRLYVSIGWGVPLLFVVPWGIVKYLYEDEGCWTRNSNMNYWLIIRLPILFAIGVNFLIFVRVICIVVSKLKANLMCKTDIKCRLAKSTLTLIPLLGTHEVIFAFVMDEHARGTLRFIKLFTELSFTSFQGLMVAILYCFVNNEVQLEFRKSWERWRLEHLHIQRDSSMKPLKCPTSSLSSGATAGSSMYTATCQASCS
hERG WT inh: inhibitors of human wildtype KCNH2 potassium channel; 340,000 compounds, 0.37% hits; activity change, % at 1.84 µM; AID 720551; U2OS, BacMam KCNH2, thallium flux FluxOr; hits give low values;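 active means maximum activity change below -70%; inconclusive means maximum activity change between -70% and -50%; inactive means maximum activity change above -50%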
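U2OS cells were transduced with wild-type KCNH2 virus (2.03 x 10^8 / mL) for 4 h at room temperature, then cultured overnight at 37 C. Thallium flux was read with FluxOr dye. Rate constants were normalized to DMSO controls.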
GLP-1R inv ag: inverse agonists of human GLP-1 receptor; P43220; HEK293 GLP-1R CRE-luciferase, luminescence, 24 h; GLP-1R form is constitutively active; Potency, µM (titrated, usually from 38.3 µM), usual class: inhibitors; 410,000 compounds, 1.6% hits; AID 624417; further: nearly all actives have a fitted effect of over 55% in size
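Readout was luciferase luminescence, measured 12 min after detection reagent at room temperature. Beforehand, GLP-1R reporter HEK293 cells had sat 12 h, then received compounds for 24 hr at 37 deg C.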
KCNH2 3.1 inh: KCNH2 3.1 (human) potassium channel inhibition; activity change, % (tested at about 1.8 µM); 340,000 compounds, 0.95% hits; U2OS KCNH2 3.1, thallium flux FluxOr; hits give low values;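 active means maximum activity change below -70%; inconclusive means maximum activity change from -70% to -50%; inactive means maximum activity change above -50%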;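 further: thallium influx rate constant from kinetic fluorescence after stimulation buffer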
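Channel expression came from 3.1 mutant virus (1.77 x 10^8 /mL) applied to suspended U2OS cells for 4 h. Flux was tracked with FluxOr dye plus Red40 quencher, and kinetic rate constants normalized to controls.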
GLS inhibitor: blocks human kidney-isoform glutaminase activity; Potency, µM (highest dose often 45.5 µM), actives largely listed as inhibitors; O94925; GLS enzymatic activity, qHTS titration; 410,000 compounds, 0.21% hits
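Enzyme dispensed in phosphate buffer (45 mM, pH 8.2, 0.02% Tween-20), compounds pinned in, then 1 mM L-glutamine solution and the glutamate oxidase–HRP–Amplex Red mix added; fluorescence read immediately and again after 30 min at room temperature.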
Of the large screens only hits and unclear results are named; the others gave an inactive call. The list is not random: actives were taken first. Their share in the collection is about 2.8%. Unless noted, the call rests on the fitted dose curve; in most records, active means well fitted curve in the direction sought with a large enough effect; inconclusive means small, poorly fitted or top-dose-only effect, or another doubt; inactive means no such curve, though single readings can be large; an effect the other way counts as inactive or inconclusive.

Cc1cc(C)c(Nc2nc3ccccc3n3c(C)nnc23)c(C)c1	none (no result: GLP-1R agonist, hERG WT inh, KCNH2 3.1 inh)
Cc1onc(-c2c(F)cccc2Cl)c1C(=O)NNC(=O)C1CCN(Cc2ccccc2)CC1	KCNH2 3.1 inh -102.5
Cc1cccc(NS(=O)(=O)c2ccc(NC(=O)CN(c3cc([N+](=O)[O-])ccc3C)S(C)(=O)=O)cc2)c1	GLP1R cytotox inconclusive, GLP-1R inv ag inconclusive
CCc1c(C)sc2c1CCN(C(=O)Nc1ccc(F)c(Cl)c1)C2c1ccc(F)cc1 (centres undefined)	GLP-1R inv ag inconclusive (no result: GLP-1R agonist, hERG WT inh, KCNH2 3.1 inh)
Cc1ccccc1C(=O)N1CCN(c2ccc(NC(=O)CSc3ccc(Cl)cc3)cc2)CC1	GLP-1R inv ag 7.08µM
Cc1ccc(C)c(NC(=O)Nc2cc3c(cc2N2CCCCC2)n(C)c(=O)n3C)c1	none (no result: GLP-1R agonist, hERG WT inh, KCNH2 3.1 inh)
Cc1cccc(N(Cc2cc(=O)[nH]c3ccccc23)C(=O)CCl)c1	GLP-1R inv ag 2.5µM
COc1cccc(CC2(CO)CCCN(Cc3c(C)cc(C)cc3-n3cccn3)C2)c1 (centres undefined)	hERG WT inh -124.0, GLP-1R inv ag inconclusive, KCNH2 3.1 inh -101.6
CC1C(=O)CC(c2ccc([N+](=O)[O-])cc2)NC1c1ccc([N+](=O)[O-])cc1 (centres undefined)	GLP-1R inv ag 8.9µM, KCNH2 3.1 inh -71
O=C(NCCc1cccc(Cl)c1)c1cccc(-n2cnnn2)c1	none
O=C(/C=C/c1ccccc1)CC(O)(c1ccccc1)C(F)(F)F (centres undefined)	GLP-1R inv ag 11.2µM
Oc1ccc2ccccc2c1-c1sc(Nc2ccccc2)n[n+]1-c1ccc(F)cc1	GLP-1R inv ag inconclusive
CCOC(=O)c1c(C)[nH]c(C)c1S(=O)(=O)NCC1CCN(Cc2cccc(Cl)c2)CC1	GLP-1R inv ag inconclusive, KCNH2 3.1 inh -121
Cc1cccc(C)c1OCCNC(=O)c1ccc2ccccc2n1	GLP-1R inv ag inconclusive, KCNH2 3.1 inh -89
Cc1ccc(C(=O)NNc2ncnc3c2cnn3C)cc1	GLS inhibitor 5.01µM
Cc1ccc2c(c1)C1CN(C)CCC1N2C(=O)COc1ccc(N(C)C(=O)c2ccccc2)cc1 (centres undefined)	GLP-1R inv ag inconclusive
CN(CCCNC(=O)c1cc2c(Cl)nc3ccccc3c2s1)Cc1ccccc1	GLP1R cytotox inconclusive, hERG WT inh -307.2, GLP-1R inv ag inconclusive (no result: KCNH2 3.1 inh)
CCN1/C(=C\c2ccc3cc(C)ccc3[n+]2CC)Sc2cc(C)c(C)cc21	GLP1R cytotox inconclusive, hERG WT inh -126
O=C(NNC1=C(C(=O)C(F)(F)F)CCC1)c1ccccc1Cl	GLP1R cytotox inconclusive, GLP-1R inv ag inconclusive
O=C(COc1ccc(Br)cc1Cl)NC(=O)NC1CCCC1	GLP-1R inv ag 3.5µM
CS(=O)(=O)c1ccc(Cl)c(NC(=O)CSc2nc3ccccc3c(=O)n2Cc2ccco2)c1	KCNH2 3.1 inh -98
OC(CN1CCN(C(c2ccccc2)c2ccccc2)CC1)c1ccccc1 (centres undefined)	GLP-1R inv ag inconclusive
Cc1ccc(S(=O)(=O)N2CCC(N3CCN(C)CC3)CC2)cc1Cl	GLP-1R inv ag 2.5µM
CCCn1c(=N)n(CC(=O)c2ccc(Cl)cc2)c2ccccc21	GLP-1R inv ag 7.9µM
CC1CC(=O)N(CC(=O)Nc2ccc(F)cc2F)c2ccccc2S1 (centres undefined)	none (no result: hERG WT inh, KCNH2 3.1 inh)
N#CC1=C(N)n2c(s/c(=C\c3ccco3)c2=O)=C(C#N)C1c1ccco1 (centres undefined)	GLS inhibitor 11.2µM
N#Cc1ccccc1NC(=O)CN(Cc1ccccc1)Cc1ccccc1	GLP-1R inv ag 7.08µM
O=C(CCCN1C(=O)/C(=C/c2ccccc2)SC1=S)Nc1ccccc1O	none
COC(=O)c1ccc(OCC2c3cc(OC)c(OC)cc3CCN2C(=O)c2ccc(F)cc2)cc1 (centres undefined)	none (no result: hERG WT inh, KCNH2 3.1 inh)
CC(C)CCn1c(Sc2nc3ccccc3o2)nc2c1c(=O)[nH]c(=O)n2C	GLP-1R inv ag 4.47µM
COCCNC(=O)c1cc2c(-c3ccccc3F)nn(C)c2s1	none
CC(C)Cc1nn2c(=O)cc(COC(=O)c3cccc(NC(=O)CCc4ccccc4)c3)nc2s1	none (no result: GLP-1R agonist, hERG WT inh, KCNH2 3.1 inh)
C[C@@H]1CN([C@H](C)CO)C(=O)c2c(c3ccccc3n2C)-c2ccccc2CO[C@@H]1CN(C)C(=O)Nc1ccc2c(c1)OCO2	GLP-1R inv ag inconclusive
Cc1ccccc1OCC(O)CN(Cc1ccccc1O)C1CCCCC1 (centres undefined)	GLP1R cytotox inconclusive, GLP-1R inv ag 11.2µM
O=C(Cc1ccc(Cl)c(Cl)c1)Nc1ccccc1N1CCCC1	GLP-1R inv ag 10µM
CNS(=O)(=O)c1ccc(CNC[C@H]2O[C@@H](n3cnc(C(N)=O)n3)[C@H](O)[C@@H]2O)cc1	none
COc1ccc(NC(=O)CN2C(=O)C(C)(C)c3cc(S(=O)(=O)N4CCCCC4)ccc32)cc1Cl	GLP-1R inv ag inconclusive (no result: GLP-1R agonist, hERG WT inh, KCNH2 3.1 inh)
Cn1c(N)c(C(=O)COC(=O)c2cc(-c3ccco3)nc3ccccc23)c(=O)n(C)c1=O	GLS inhibitor 7.9µM
COc1ccccc1N1CCN(C(=O)c2ccc(CS(=O)c3ccccc3C)o2)CC1 (centres undefined)	GLP-1R inv ag inconclusive (no result: hERG WT inh, KCNH2 3.1 inh)
NC1=NC[C@@H](Cc2ccc(O)cc2)N1CCC12CC3CC(CC(C3)C1)C2	GLP-1R inv ag 8.9µM
CS(=O)(=O)N(CC(=O)NCCSc1ccccc1)c1cc(C(F)(F)F)ccc1Cl	GLP-1R inv ag inconclusive (no result: hERG WT inh, KCNH2 3.1 inh)
OC(COc1ccc2c(c1)OCO2)CN1CCCCC1 (centres undefined)	none
CCN(CC)CCNC(=O)c1ccc(NC(=O)c2cccc(S(=O)(=O)N3c4ccccc4CC3C)c2)cc1 (centres undefined)	GLP1R cytotox inconclusive, GLP-1R inv ag 5.6µM
CO[C@@H]1[C@@H](OC2OC(C)C(OC3CC(C)(O)C(O)C(C)O3)C(N(C)C)C2O)[C@@H](CC=O)C[C@@H](C)[C@@H](OC2CCC(N(C)C)C(C)O2)/C=C/C=C/C[C@@H](C)OC(=O)C[C@H]1OC(C)=O (some centres undefined)	none (no result: GLP1R cytotox, hERG WT inh, GLP-1R inv ag, KCNH2 3.1 inh)
Cc1cc(Br)cn2c(Cc3ccsc3)c(-c3cccc(Cl)c3)nc12	GLP-1R inv ag inconclusive (no result: hERG WT inh, KCNH2 3.1 inh)
COC(=O)c1cc(S(=O)(=O)NCC2CCN(Cc3ccc(F)cc3)CC2)c[nH]1	none
COc1ccccc1C(=O)NNc1ncc(C)s1	GLS inhibitor 6.3µM
COc1ccc(C(=O)NC(C)CCc2ccccc2)c(O)c1 (centres undefined)	GLP-1R inv ag inconclusive
COc1ccc(-c2cc(C(=O)Nc3ccc(C(N)=O)cc3)c3ccccc3n2)cc1OC	GLP-1R inv ag inconclusive
COc1ccccc1NC(=S)NC(=O)c1c(-c2ccccc2Cl)noc1C	GLP-1R inv ag 4µM (no result: hERG WT inh)
Cc1cc2c(cc1NS(=O)(=O)c1ccc(NC(=O)CC(C)C)cc1)n(C)c(=O)c(=O)n2C	none (no result: GLP-1R agonist, hERG WT inh, KCNH2 3.1 inh)
CN1CCN(C2Cc3cc(F)ccc3Sc3ccc(Cl)cc32)CC1 (centres undefined)	GLP1R cytotox inconclusive, GLP-1R inv ag inconclusive, KCNH2 3.1 inh -77.9
C/C(=N/Nc1ccc(C(=O)O)cc1)c1ccc2c(c1)Nc1ccccc1S2	GLP-1R inv ag inconclusive
CCCOC(=O)c1ccc(Oc2cn[nH]c2-c2ccc(OCC)cc2O)cc1	GLP1R cytotox inconclusive, GLP-1R inv ag 10µM
Cc1cc(OCC(=O)Nc2ccc(CN3CCOCC3)cc2)ccc1Cl	GLP-1R inv ag inconclusive

Compound activity (PubChem)
